The source of these data is PubChem BioAssay (NCI).

The panel holds about 83,000 compounds, 20% with a hit somewhere; the sample as a whole holds those more often.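 Results are percent growth after 48 hours of single-concentration exposure. 100 means growth as in untreated cells, lower positive values show inhibition; negative values down to -100 show cell death.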 Values without a mark were called inactive. The source made the active and inactive calls.

This assay has as its system T-47D breast. Briefly: NCI-60 one-dose screen, 48 h (100 = growth as untreated, 0 = no growth, -100 = all killed). To be noted: 10 µM unless noted. How it is done: Growth inhibition of the T-47D human tumor cell line is measured as a screen for anti-cancer activity. Cells are grown in 96 well plates and exposed to the test compound for 48 hours. Compounds are tested at a single concentration, which is 10^-5 M for most compounds. The reported endpoint is percent growth (GI% or GIPRCNT), where numbers from 0 - 100% represent growth inhibition, and numbers from -100% - 0 represent cell death. For example, a value of 40 represents 60% growth inhibition. A value of 0 means no net growth occurred over the course of the experiment. A value of -40 indicates 40% of cells at the beginning of the experiment died by the end of the experiment. A value of -100 means all cells are dead at the end of the experiment.
NCI-60 Human Tumor Cell Lines Screen was performed using the standard one-dose NCI protocol, which is described in more detail at https://dtp.cancer.gov/discovery_development/nci-60/default.htm.
Compounds with GIPRCNT values below 10 were considered active. Activity score was based on GIPRCNT using the following formula: […]
Score is 0 for GIPRCNT values of 100 or above, 50 for GIPRCNT values of 0, and 100 for GIPRCNT values of -100.
On to `Nc1c(C(=O)Nc2cccc3ncccc23)sc2nc3c(cc12)C(=O)CCC3`, for which the growth was 49.3%. Then `Clc1ccc(-c2cn3ccsc3n2)c(Cl)c1Cl`, with 31.7%; and `CC(/C=C1\SC(=S)N(CC(=O)NC(Cc2c[nH]c3ccccc23)C(=O)O)C1=O)=C\c1ccccc1` (stereo not given), with 106%. With `O=c1nc(Nc2nc3ccccc3s2)[nH]c(=O)c2ccccc12`, the growth was 78.9%. Then `Cn1cc(/C=C2/C(=O)Nc3ccccc32)c2ccccc21`, with 64.7%; and `CC(=O)c1c(Nc2ccc(F)c(F)c2F)[nH]c2c(F)cc(F)cc2c1=O`, with -14.3% (active). Then `NNC(=S)N/N=C/c1ccccn1`, with 9.69% (active); and `O=C(c1ccc(F)c(Cl)c1)N1c2ccccc2Sc2ccccc21`, with 61%; and `CCCCCCCCn1ccc2cc(NC(=O)Cn3cc(CN4CCC(C)CC4)nn3)ccc21`, with 6.9% (active).

With `CCCCC(=O)Nc1ncc(Cc2ccccc2Cl)s1`, the growth was 34.1%.

Take `C#CCOc1cccc(-c2ncc3cc(NC(=O)CCl)ccc3n2)c1`: the growth was -26.7% (active). Then `CS(=O)(=O)Nc1cncc(-c2ccc3ncnc(Nc4ccc(F)c(Cl)c4)c3c2)c1`, with -9.57% (active); and `COc1ccc(-c2ccc(=O)oc2C#Cc2cc(OC)c(OC)c(OC)c2)cc1O`, with 38.8%. Take `CCOC(=O)C/C(=N\Nc1cc(=O)[nH]c2ccc(Cl)cc12)C(=O)OCC`: the growth is 102%. Next, `CCC/C(=N\NC(N)=O)C(OC)OC`: 114%. With `CC(O)c1ncc(/C=C2\SC(=S)N(Cc3ccccc3)C2=O)s1` (stereo not given), the growth is 42.4%. Consider `CCn1cc(C2=C(c3cn(C)c4ncccc34)C(=O)NC2=O)c2cccnc21`, for which the growth is 29.8%.

Consider `O=C(CCCCl)NNc1nccc(Nc2ccc(S(=O)(=O)Nc3ccncc3)cc2)n1`, for which the growth was 94.1%. For the molecule `C=CC(=O)NCCOc1cccc(Nc2cc(NCCCNC(=O)C3CCC3)c(Br)cn2)c1`, the growth is -10.5% (active).

As for `CN1CCN(Cc2ccc(NC(=O)c3cncc(C#Cc4cncc5[nH]ncc45)c3)cc2C(F)(F)F)CC1`, the growth was 31.3%.

Regarding `O=C(NCc1ccccc1O)c1cccc2ccccc12`, the growth was 59.7%.

For the molecule `COc1cc(C(=O)/C=C/c2c(-c3cccs3)nc3ccccn23)cc(OC)c1OC`, the growth was 18.2%. Next, `Cc1ccc(/C=C/C(=O)c2ccc(NC(=O)CSc3nc4c([nH]3)c(=O)n(C)c(=O)n4C)cc2)c(C)c1`: 37.2%; `Nc1ccc([N+](=O)[O-])cc1N=C/C=C/c1ccccc1`: 66.2%. On to `C=CCn1c(SCC(=O)Nc2ccc(C(=O)/C=C/c3cc(OC)c(OC)c(OC)c3)cc2)nnc1-c1cc(-c2ccc(OC)cc2)nc2ccccc12`, for which the growth is 84.9%.

Take `COC(=O)c1ccc2c(c1)c1c(C)c3ccncc3c(C)c1n2C`: the growth was 29.7%. Next, `COc1ccc2nc(SCC(=O)Nc3ccccc3C)[nH]c2c1`: 84.2%; `COC(c1ccc2ccccc2c1)C(C)C(F)F` (stereo not given): 90%.

In the case of `COc1cc(-c2nc3ccc(C)cc3[nH]2)ccc1OCC(=O)N=Nc1c(O)[nH]c2ccc(Cl)cc12`, the growth is -43.2% (active). Take `O=[N+]([O-])/C(=C\c1ccco1)c1ccccc1Cl`: the growth was 36.6%. For the molecule `O=S(=O)(c1ccccc1)N1CCCN(c2nc(-c3ccccc3)nc3nc(-c4ccccc4)oc23)CC1`, the growth was 99.4%.

As for `COc1ccc(C2=NN(C(=O)c3cc(OC)c(OC)c(OC)c3)C(c3ccc(N(C)C)cc3)C2)cc1` (stereo not given), the growth is 56.8%. Take `COc1ccc(C2C3=C(COC3=O)N(CCO)c3cc4c(cc32)OCCO4)cc1OC` (stereo not given): the growth is 25.9%. In the case of `Fc1ccc2c(c1)c(-c1nc(-c3c[nH]c4ncccc34)cs1)cn2CCCN1CCOCC1`, the growth is 38.1%. As to `COc1ccc(/C(C)=C(\c2ccc(Cl)cc2)c2ccc(OCCN3CCCC3)cc2)cc1`, the growth was 45.9%.

For the molecule `C/C(=N\O)C(=O)NCCCCCC(=O)Nc1ccccc1`, the growth is 86.5%. Next, `O=C(CN1C(=O)/C(=C/c2ccco2)SC1=S)NCCc1c[nH]c2ccc(F)cc12`: 103%; `CCOC(=O)NN1CC(O)=C(c2nc(-c3ccc(Br)cc3)cs2)C1=N`: 94.2%. Consider `O=C(O)CCCn1c(SCc2c(Cl)cccc2Cl)nc2ccsc2c1=O`, for which the growth is 35.5%.

`CCN(CC)CCN(CCN(CC)CC)c1ccccc1`: the growth is 89.3%.
